# MITF inh: blocks human microphthalmia-associated transcription factor. AlphaScreen MITF homodimerization, bead proximity signal. 650,000 compounds, 0.91% hits. inhibition, % at 2.6 µM; in the data active = inhibition above about 50%;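 also: 0% = vehicle wells with protein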
# TEAD-YAP inh: TEAD-YAP interaction inhibition; HEK-TIYL cells, TEAD-Gal4/YAP UAS-luciferase luminescence; inhibition, % at 9.12 µM; 640,000 compounds, 1.4% hits; in the data active = inhibition above about 32%;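 also: 0% = median of test compound wells and 100% = reference inhibitor wells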
# GPR151 activ: human GPR151 activation; Q8TDV0; PathHunter beta-arrestin GPR151 cells, luminescence; activation, % at 11.2 µM; 650,000 compounds, 1% hits; in the data active = activation above about 4.9%;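 also: 0% = median of compound wells and 100% = cells with positive control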
# FBW7 act: activators of human E3 ligase FBW7; Q969H0; AlphaScreen FBW7–phospho-cyclin E peptide binding, activator screen; normalized activity (activation), % at 26.1 µM; 650,000 compounds, 0.13% hits; AID 1259310; in the data active = normalized activity above about 1.9%;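 also: purified mutant Fbw7 with reduced substrate affinity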
# Target sequence (Q969H0 whole entry, looked up): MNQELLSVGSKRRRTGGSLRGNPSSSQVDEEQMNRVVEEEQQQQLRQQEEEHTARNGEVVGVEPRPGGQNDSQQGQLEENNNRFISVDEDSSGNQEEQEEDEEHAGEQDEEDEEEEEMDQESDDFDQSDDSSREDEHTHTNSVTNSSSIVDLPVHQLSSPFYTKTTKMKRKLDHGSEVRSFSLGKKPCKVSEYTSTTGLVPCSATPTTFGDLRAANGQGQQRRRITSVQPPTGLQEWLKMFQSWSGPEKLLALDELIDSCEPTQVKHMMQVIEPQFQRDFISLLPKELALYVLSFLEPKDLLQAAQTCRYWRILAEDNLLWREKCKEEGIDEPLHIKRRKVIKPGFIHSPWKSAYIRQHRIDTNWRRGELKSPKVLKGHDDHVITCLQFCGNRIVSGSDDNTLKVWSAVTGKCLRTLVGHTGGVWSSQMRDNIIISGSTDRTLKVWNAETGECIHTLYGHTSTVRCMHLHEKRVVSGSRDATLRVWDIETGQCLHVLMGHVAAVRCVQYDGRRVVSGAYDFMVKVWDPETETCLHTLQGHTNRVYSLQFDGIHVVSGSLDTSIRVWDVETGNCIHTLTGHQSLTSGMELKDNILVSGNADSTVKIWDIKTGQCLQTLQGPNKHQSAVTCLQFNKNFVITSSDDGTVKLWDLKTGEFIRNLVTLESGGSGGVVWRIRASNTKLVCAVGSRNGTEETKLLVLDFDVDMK
# Active calls of the source: *. Hits are enriched below; roughly 3.5% of the tested compounds scored in any of these assays.
SMILES,MITF inh,TEAD-YAP inh,GPR151 activ,FBW7 act
COC(=O)c1ccc2c(=O)n(CC3CCCO3)c(SCC(=O)Nc3ccc(C)c(Cl)c3)nc2c1 (stereo unspecified),-4.2,-7.0,0.4,3.5*
COC(=O)CCCNc1ncnc2scc(-c3ccccc3)c12,-2.4,34.6*,-0.9,-0.1
CCS(=O)(=O)c1ncc(Cl)c(C(=O)Nc2ccccc2F)n1,-3.3,-6.3,-0.3,-0.1
COc1ccc(/C=N/Nc2nnc3c(n2)[nH]c2ccc(Br)cc23)c(O)c1,-3.4,-5.7,0.1,-0.1
Cc1ccc(-n2ncc3c(SCC(=O)NCc4ccco4)ncnc32)c(C)c1,6.0,38.7*,-1.5,0.2
COc1cc(/C=C2/NC(=O)N(Cc3ccc(Br)cc3)C2=O)cc2c1OCO2,-1.5,59.8*,1.0,0.0
COc1cc(OC)cc(C(=O)NC(=S)Nc2ccc(S(N)(=O)=O)cc2)c1,4.6,-4.3,-0.4,-0.1
O=c1c2ccccc2nc(SCc2c(F)cccc2Cl)n1Cc1ccc2c(c1)OCO2,-8.6,-13.3,-0.7,0.0
Cc1cc(C(=O)NNC(=O)C(O)(c2ccccc2)c2ccccc2)cs1,3.6,2.1,0.6,1.9*
COc1cccc(NC(=O)c2cc(C(C)C)n(-c3nc4ccccc4s3)n2)c1,-11.3,48.2*,0.0,0.0
Cc1cc(NC(=O)c2ccc3c(c2)OCO3)no1,1.1,-11.8,-5.4,0.2
COc1ccc(-c2cncc3ccc(C(=O)NCc4cnc(C)cn4)nc23)cc1,2.9,70.3*,0.0,-0.1
CC(=O)c1c(C)oc2ccc(N(C(=O)Oc3ccccc3)S(=O)(=O)c3ccc(C)cc3)cc12,13.4,10.2,0.0,0.2
CC(Oc1ccccc1)C(=O)N(C)Cc1ccccc1 (stereo unspecified),14.9,-3.9,2.1,-0.1
CCOC(=O)c1ccc(Nc2nncc(=O)[nH]2)cc1,-1.8,3.7,-1.8,-0.1
O=C(Nc1ccc(-c2ccc([N+](=O)[O-])cc2)cc1)C1CC1,-5.3,-47.4,2.2,-0.4
CCOc1ccc2[nH]c(=O)c(CN(Cc3cccs3)C(=O)CC)cc2c1,9.7,33.3*,0.8,-0.1
COc1ccc(C(=O)N2CCN(Cc3ccccc3)CC2)cc1,46.8,1.1,0.2,0.1
O=C(NCCCn1ccnc1)C1CC12CCN(C(=O)C1(c3ccccc3)CCCCC1)CC2 (stereo unspecified),11.4,38.0*,1.3,0.1
CC(C)(C)NCCOCCOc1ccccc1I,24.9,2.0,1.4,0.2
O=C(Nc1ccccc1)N1CCN(c2ccc(Nc3ccccn3)nn2)CC1,40.1,-6.1,2.9,-1.3
CCn1cc(Cl)c(-c2n[nH]c(=S)n2-c2cc(OC)ccc2OC)n1,4.2,2.0,-0.7,-0.1
CC(C)(C)NC(=O)C(=O)N/N=C/c1ccccc1O,53.0*,-44.4,0.1,-1.8
CC1=CCC(C(=O)O)C(C(=O)Nc2ccc(-c3nc4ccc(C)cc4s3)cc2)C1 (stereo unspecified),-11.6,59.1*,-3.0,0.0
NC(=O)c1ccc(-c2nc(NCc3cccnc3)c3ncn(Cc4ccc(C(F)(F)F)cc4)c3n2)cc1,-4.0,46.2*,-1.1,0.6
SMILES,MITF inh,TEAD-YAP inh,GPR151 activ,FBW7 act
CN(C1=C(Cl)C(=O)N(c2cccc(Cl)c2)C1=O)c1ccccc1,19.2,32.7*,0.9,0.0
CCC(C)(C)NCC(=O)Nc1ccc(OC(F)(F)F)cc1,3.2,-9.9,0.4,-0.2
Cc1cccc(N2CCN(c3ncnc4c3c(-c3ccccc3)cn4-c3ccc(Br)cc3)CC2C)c1 (stereo unspecified),0.9,-5.1,-1.1,0.6
Nc1nc(NCc2cccc(C(F)(F)F)c2)cc(-c2ccccc2)n1,2.1,44.5*,1.0,-0.1
CCN(CC)c1ccc(/C=N\Nc2ncc(F)c(N3CCOCC3)n2)c(O)c1,61.8*,37.3*,0.0,-0.6
CC(C)NC(=O)C1CCCN(S(=O)(=O)c2cccs2)C1 (stereo unspecified),-6.8,1.8,-0.4,0.1
COc1ccc(C(=CCl)c2ccc(OC)cc2)cc1,-9.1,41.6*,2.3,-0.1
CCc1ccc(S(=O)(=O)Nc2cc3c(C(C)=O)c(C)oc3c3ccccc23)cc1,7.0,56.5*,0.6,0.5
COc1ccc(C(=O)Nc2ccc(C(=O)N3CCCCC3)cc2)cc1,3.2,-10.3,-1.0,0.6
COc1ccc2cc3c(N)nn(C(=O)c4ccccc4Cl)c3nc2c1,8.9,44.8*,-2.2,0.1
CC(C)Oc1ccc(Br)cc1C(=O)N/N=C/c1ccco1,-1.9,38.5*,0.6,0.0
CCN(CC)CCNC1=C(Cl)C(=O)c2ccccc2C1=O,1.9,46.3*,-2.4,-0.2
COc1ccccc1C1CC(=O)Nc2cc3c(cc21)OCO3 (stereo unspecified),10.9,52.8*,-0.6,0.0
CC(C)n1c(Nc2ccc(N3CCOCC3)cc2)nc2c(Nc3ccc(N4CCOCC4)cc3)ncnc21,13.3,11.1,-1.3,0.2
